FLuc modulator = qHTS profiling assay for firefly luciferase inhibitor/activator using purifed enzyme and Km concentrations of substrates (counterscreen for miR-21 project); Potency, µM (top dose mostly 57.5 µM), without a hit: at the top dose activity change, negative = inhibition, actives largely listed as inhibitors; purified FLuc, Km substrates, luminescence inhibition; 360,000 tested, 6.9% active;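 also: plate controls were vehicle for no effect and reference inhibitor for full effect; nearly all actives have a fitted effect of over 55% in size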
Target sequence (P08659 whole entry, looked up): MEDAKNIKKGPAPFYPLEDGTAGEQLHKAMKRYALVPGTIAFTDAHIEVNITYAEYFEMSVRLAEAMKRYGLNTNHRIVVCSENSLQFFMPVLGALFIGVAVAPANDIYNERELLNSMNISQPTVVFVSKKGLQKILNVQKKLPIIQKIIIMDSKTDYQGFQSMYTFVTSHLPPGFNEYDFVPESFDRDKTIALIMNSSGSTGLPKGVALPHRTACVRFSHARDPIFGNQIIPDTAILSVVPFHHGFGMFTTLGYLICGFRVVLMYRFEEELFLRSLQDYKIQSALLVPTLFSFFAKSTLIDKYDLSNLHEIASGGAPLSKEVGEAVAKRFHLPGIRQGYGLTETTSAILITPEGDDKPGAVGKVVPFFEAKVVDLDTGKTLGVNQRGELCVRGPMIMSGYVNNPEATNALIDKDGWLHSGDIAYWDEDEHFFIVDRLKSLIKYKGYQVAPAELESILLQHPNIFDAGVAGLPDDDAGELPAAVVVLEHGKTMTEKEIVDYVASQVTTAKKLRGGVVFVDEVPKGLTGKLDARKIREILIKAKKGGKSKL
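Purified P. pyralis luciferase (10nM final) with 10uM D-luciferin and 10uM ATP (Km levels) in 50mM Tris acetate pH 7.5, 10mM Mg acetate, 0.01% Tween-20, 0.05% BSA; qHTS 6-point titration, ~60 µM downward; luminescence read.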
Rab9 promoter act = qHTS Assay for Rab9 Promoter Activators | Potency, µM (top dose mostly 9.22 µM), for the others: top-dose activation, negative = inhibition, actives largely listed as activators | Huh7 Rab9 promoter-luciferase reporter, luminescence, 24 h | 320,000 tested, 2.8% active; also: % of control where 0% means no effect; nearly all actives have a fitted effect of over 60% in size
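Cells were plated at 1500 per well in reduced-serum medium with 10% FBS and left 2 h. Compound in DMSO was then added for 24 h at 37 °C. Reporter signal was read by luminescence after 10 min with luciferase detection reagent.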
SMN2 splice up = qHTS Assay for Enhancers of SMN2 Splice Variant Expression | HEK293 SMN2-luciferase splicing reporter, luminescence, 30-36 h | Potency, µM (top dose mostly 46.1 µM), for the others: at the top dose activity change, positive = activation, actives largely listed as activators | 210,000 tested, 2.8% active; also: % of control where 0% means no effect; nearly all actives have a fitted effect of over 55% in size
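qHTS luciferase splicing reporter: luminescence rises when SMN2 exon 7 is included in transfected HEK293 cells. Compound exposure lasted 30-36 h at 37C, with 4.5 mM final sodium butyrate as control, followed by a ONE-Glo read.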
NPC1 prom act = qHTS Assay for NPC1 Promoter Activators; Huh7 NPC1 promoter luciferase reporter, 24 h; Potency, µM (titrated, usually from 9.22 µM), for inactives: top-dose activation, usual class: activators; 320,000 tested, 2.4% active; also: % of control where 0% means no effect; nearly all actives have a fitted effect of over 60% in size
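Stably transfected Huh7 (NPC1 promoter→luciferase), 1500 cells/well in Opti-MEM + 10% FBS, 2 h settle, then compound 24 h at 37 °C. Luminescence after 10 min with Amplite reagent.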
ELG1 genotoxic = qHTS screen for small molecules that induce genotoxicity in human embryonic kidney (HEK293T) cells expressing luciferase-tagged ELG1. 330,000 tested, 1.3% active. AID 504466, 2011. HEK293T ELG1-luciferase reporter, luminescence, 16 h. Potency, µM (series often up to 46 µM), for the others: top-dose activity change, positive = activation, most hits filed as activators; also: % of control where 0% means no effect; nearly all actives have a fitted effect of over 60% in size
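HEK293T cells expressing luciferase-tagged ELG1 were exposed to compound or DMSO vehicle for 16 hr at 37 °C and 5% CO2. Luciferase activity was then measured with ONE-Glo after 30 min at room temperature.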
KinaseGlo FLuc = Counterscreen for Luciferase (Kinase-Glo TM) Inhibition; Luciferin 4-monooxygenase (Photuris pensylvanica), Q27757; Kinase-Glo luciferase, ATP luminescence, 8 min; Potency, µM (titrated, usually from 38.3 µM), for inactives: at the highest dose activity change, negative = inhibition, usual class: inhibitors; 200,000 tested, 0.28% active; AID 1379, 2008; also: % is scaled to controls: 0 for no effect and ±100 for the full control effect; nearly all actives have a fitted effect of over 60% in size
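Substrate mix (final 50 mM imidazole pH 7.2, 50 mM KCl, 7 mM MgCl2, 10 uM ATP, 0.01% Tween 20, 0.05% BSA) plus pin-tool compound, then Kinase-Glo detection mix; 8 min ambient, luminescence read.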
* marks the source's active call; other numbers are inactive results; ? = inconclusive; . = not tested or not shown; [ ] = dose if it differs, or a comment. This is a sample that favours compounds with a hit; in the whole collection about 7.5% have one here. Calls follow the shape of the dose curve; as a rule, active = well fitted curve in the direction sought with a large enough effect; inconclusive = small, poorly fitted or top-dose-only effect, or another doubt; inactive = no such curve, though single readings can be large; an effect the other way counts as inactive or inconclusive. Potency is read from the fitted curve at half-maximal effect.

SMILES	FLuc modulator	Rab9 promoter act	SMN2 splice up	NPC1 prom act	ELG1 genotoxic	KinaseGlo FLuc
COc1cccc(/C=N/NC(=O)c2ccc(=O)n(C)c2)c1OC	-3%	2%	7%	2%	4%	-2%
O=C(Nc1ccc(Cl)cc1)C1=Cc2cc(Cl)ccc2OC1	-4%[2.3 µM]	0%	27%	2%	-5%	0%
CC(=O)c1c(C)[nH]c(C(=O)NCCc2ccccc2)c1C	11µM*	1.3µM*	11µM*	2.5µM*	?	-5%
O=S(=O)(N/N=C\C=C\c1ccccc1)c1ccc(Br)cc1	0%	0%	13%	-3%	0%	-1%
O=c1[nH]c(/C=C\c2cccc(Cl)c2)nc(O)c1[N+](=O)[O-]	-3%	5%	.	3%	6%	.
Cn1c(NC(=O)/C=C/c2ccccc2)cc(=O)n(C)c1=O	21µM*	?	7.9µM*	16%	?	-2%
COc1ccc(CC(=O)O/N=C(\N)c2ccc(OC)cc2)cc1	?	24%	.	10%	7%	.
CCOC(=O)/C(=N\Nc1ccc(OC)cc1)c1csc(Nc2ccccc2)n1	9.5µM*	-3%	2%	1%	11%	17%
CCOc1ccc(S(=O)(=O)N2CCCC(C(=O)NCc3cccnc3)C2)cc1 (stereo not drawn)	-1%	0%	.	-1%	-8%	.
CC(C)(C)c1cc(NC(=O)C2CCCO2)no1 (stereo not drawn)	15µM*	27%	?	?	?	-2%
Cc1ccc(C(=O)O/N=C(\N)Cc2cccc3ccccc23)cc1	-8%	8%	.	0%	-10%	.
COc1cccc(C(=O)NCCOc2cc(C)cc(C)c2)c1	?	-4%	-1%	1%	2%	1%
O=C(N/N=C/c1ccccn1)NC12CC3CC(CC(C3)C1)C2	17µM*	?	.	?	4%	.
COc1ccccc1/C=C1\Cc2ccccc2C1=O	11µM*	1%	.	8%	?	.
O=C1NC(=O)/C(=C\c2ccccc2OCc2ccccc2)S1	27µM*	1%	-14%	-4%	-1%	5%
CCOC(=O)CCn1c(=O)c2cccn2c2cccnc21	-4%	.	25%	.	.	.
N#CCSc1ncccc1-c1nc2ccccc2[nH]1	-16%	15%	-14%	3%	0%	1%
CCN(c1ccc(C)cc1)S(=O)(=O)c1nnc(NC(=O)c2cccs2)s1	13µM*	.	.	.	.	.
O=C(Nc1cccc(NC(=O)c2ccccc2Cl)c1)c1ccc(F)cc1	?	-2%	.	2%	-1%	.
C/C(=N\NC(=O)c1ccccc1OCc1ccc(F)cc1)c1ccccn1	21µM*	-19%	.	-4%	5%	.
COCCn1c(C)cc(C(=O)CSc2nc(C)c(C)c(C)n2)c1C	-19%	0%	-24%	-6%	0%	0%
CCOc1ccc(-c2nnc(SCC(=O)N3CCNC3=O)o2)cc1	5.4µM*	2µM*	.	2µM*	?	.
CC(C)CCOCC(=O)Nc1cccc(C(=O)O)c1	5.4µM*	0.5µM*	14µM*	0.71µM*	?	-4%
COc1ccccc1NC(=O)NC(=O)c1ccccc1	1.2µM*	?	.	2.5µM*	?	.
Cc1cc(NC(=O)NC(=O)c2ccccc2)no1	?	2.5µM*	.	4µM*	15µM*	.
SMILES	FLuc modulator	Rab9 promoter act	SMN2 splice up	NPC1 prom act	ELG1 genotoxic	KinaseGlo FLuc
COC(=O)N/N=C/c1cc(C)n(-c2ccc(Br)cc2)c1C	?	16%	.	1%	2%	.
COc1cc(=O)n(C)c2c(OC[C@@H](O)C(C)(C)O)cccc12	.	.	5%[20.6 µM]	.	.	3%[17.1 µM]
Cc1ccc(Nc2ncnc3ccccc23)cc1	12µM*	1.8µM*	.	?	17%	-6%
Cc1[nH]c2ccccc2c1C(=O)CSC(=S)N(C)C1CCCCC1	15µM*	-2%	-1%	14%	5%	0%
O=C(O)COc1ccc(/C=N/NC(=O)COc2nsnc2N2CCOCC2)cc1	-4%	-1%	.	2%	2%	3%
CCCC(=O)N1c2ccccc2C(N(C(C)=O)c2ccccc2)CC1C (stereo not drawn)	1%	-9%	-14%	-3%	0%	-1%
CCOC(=O)c1c(C)c(C(=O)NCCOC)c(C)n1CC	1%	-6%	-2%	-2%	-1%	-3%
N/C(=N\OC(=O)c1ccc(Cl)cc1)c1cccnc1	1.3µM*	3%	8%	17%	8.9µM*	-23%
COc1ccc(NC(=O)c2cc(-c3ccccn3)nc3ccccc23)cc1S(=O)(=O)N(C)C	-15%	-1%	.	0%	-6%	.
COC1=C(Nc2ccc(C)cc2)C(=O)c2ccccc2C1=O	17µM*	?	?	?	6%	-12%
CCC(=O)N1CCc2cc(Br)cc(S(=O)(=O)NCCc3ccc(C)cc3)c21	0%	.	.	.	.	.
O=C(Nc1ccc(Cl)cc1C(F)(F)F)C(Sc1cccc[n+]1[O-])c1ccccc1 (stereo not drawn)	0%	-6%	5.6µM*	0%	0%	3%
CCCOc1ccc2cc(-c3ccccn3)c(=O)oc2c1	0.24µM*	0.45µM*	0.79µM*	?	?	13µM*
Cc1nc(-c2ccc(NC(=O)c3ccco3)cc2)cs1	0.067µM*	?	.	?	0.21µM*	.
COc1ccc(-c2csc(NC(=O)c3cccs3)c2C(=O)O)cc1OC	24µM*	15%	16%	13%	-3%	-1%
O=C(/C=C/c1ccc(Cl)cc1Cl)Nc1ccncc1	3.4µM*	27%	-4%	29%	?	-3%
CCN(CC(=O)Nc1ccc(NC(C)=O)cc1)C(=O)CCCc1nc2ccccc2s1	-6%	-3%	.	1%	1%	.
COc1ccc(NC(=O)c2cc3ccccc3cc2OC)cc1	3.4µM*	29%	.	?	?	.
Cc1cccc(C(=O)OCN2C(=O)c3ccccc3C2=O)c1[N+](=O)[O-]	-3%	-4%	.	-6%	9%	.
COc1ccc(-n2c(N)c(C(=O)NCc3ccco3)sc2=S)cc1	-2%	4.5µM*	-2%	-1%	?	1%
C=CCN=C1S/C(=C\c2ccc(N(C)C)cc2)C(=O)N1CC=C	21µM*	?	.	18%	6%	.
CCCC(=O)c1ccc2c(c1)OCCO2	?	19%	17%	11%	20%	-6%
Cc1ccc(CN2CCN(/N=C/c3ccc(O)c(O)c3)CC2)cc1	-10%	-1%	.	-13%	17%	.
